Laboratory results reported in PubChem BioAssay (NCATS).
Several values for one entry are separate records, joined by “and”; a condition that tells them apart may be missing. Equal entries are not always repeated. Results filed as inconclusive are left out. Entries that show only a call come without a potency. Activity calls are given as the source filed them. Unless noted, calls follow the shape of the dose curve; as a rule, active = well fitted curve in the direction sought with a large enough effect; inconclusive = small, poorly fitted or top-dose-only effect, or another doubt; inactive = no such curve, though single readings can be large; an effect the other way counts as inactive or inconclusive.

Tests used:
[1] = Identifying Small Molecule Inhibitors of Pancreatic Cancer Stem Cells (SN12C, Spheroid) (AID 1259360); conditions: Potency: SN12C spheroid viability; series mostly up to 46.1 µM; also: potency is read from the fitted curve at half-maximal effect
Procedure, shortened: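 Pre-formed 14-day tumor spheroids or adherent cells dosed and incubated 48 h, 37C, 5% CO2. Viability assessed by CellTiter-Glo.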

[2] = NS1 protein of Zika virus - qHTS assay to identify small molecule inhibitors in human HEK 293 cells (AID 1347053); conditions: HEK293 ZIKV MR766 infection, NS1 TR-FRET, 24 h; series mostly up to 46.1 µM; also: nearly all actives have a fitted effect of over 55% in size; also: potency is read from the fitted curve at half-maximal effect
Procedure, shortened: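 Following 20 h seeding, HEK 293 cells took compound, then 1 h later ZIKV MR766 (MOI = 0.5). Incubation ran 24 h at 37 C before TR-FRET detection of NS1; a drop in signal indicates inhibition.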

[3] = P-glycoprotein substrates identified in KB-8-5-11 adenocarcinoma cell line, qHTS therapeutic library screen (AID 1346987); conditions: KB-8-5-11 (P-gp overexpressing) viability, CellTiter-Glo, 72 h; series mostly up to 44.5 µM; also: nearly all actives have a fitted effect of over 65% in size; also: potency is read from the fitted curve at half-maximal effect
Procedure, shortened: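 KB-8-5-11: colchicine-selected sub-line of KB-3-1 over-expressing P-gp; assay medium lacked colchicine. 72 h drug exposure at 37 degree C, CellTiter-Glo.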

[4] = Identifying Small Molecule Inhibitors of Pancreatic Cancer Stem Cells (Panc1, Adherent) (AID 1259362); conditions: Potency: viability; series mostly up to 46.1 µM; also: potency is read from the fitted curve at half-maximal effect
Procedure, shortened: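 Luminescent ATP readout (CellTiter-Glo) quantifies surviving cells after a 48 h drug incubation. Normalization uses DMSO wells as no inhibition and media-only wells as full inhibition; bortezomib served as positive control.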

[5] = target: Tyrosine-protein phosphatase non-receptor type substrate 1 (Homo sapiens) + Leukocyte surface antigen CD47 (Homo sapiens) (UniProt P78324+Q08722); assay: CD47-SIRPalpha protein protein interaction - LANCE assay qHTS validation (AID 1347057; active = well fitted curve in the direction sought with a large enough effect in the signal ratio, with a control signal flat, not every such curve was filed as active; the % refers to the signal ratio); conditions: Recombinant CD47-His / biotin-SIRPalpha, TR-FRET ratio; series mostly up to 38.3 µM
Procedure, shortened: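 First, His-tagged CD47 and Eu-labelled anti-His antibody met the compound for 30 min; next, site-specifically biotinylated SIRPalpha was added for 30 min; finally streptavidin-APC was added before reading the TR-FRET ratio.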

[6] = Identifying Small Molecule Inhibitors of Pancreatic Cancer Stem Cells (A278, Adherent) (AID 1259361); conditions: series mostly up to 46.1 µM;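 also: viability read after 48 h compound exposure; nearly all actives have a fitted effect of over 35% in size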
Procedure, shortened: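 Endpoint: ATP-based luminescence, 48 h drug exposure. Bortezomib at 9.2 uM final as full-kill control; DMSO vehicle as negative control; activity normalized between vehicle and cell-free wells.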

[7] = P-glycoprotein substrates identified in KB-3-1 adenocarcinoma cell line, qHTS therapeutic library screen (AID 1346986); conditions: KB-3-1 parental cells viability, CellTiter-Glo, 72 h; series mostly up to 44.5 µM; also: nearly all actives have a fitted effect of over 60% in size;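 also: potency is read from the fitted curve at half-maximal effect; potency is for cytotoxicity meaning loss of cell viability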
Procedure, shortened: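 Compounds were tested in dose-response against KB-3-1 and KB-8-5-11 cells at 37 degree C for 72 h, and viability was measured by luminescence. AC50 values came from curve fitting with class-based activity calls.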

[8] = Natriuretic polypeptide receptor (hNpr1) antagonism - Pilot counterscreen GloSensor control cell line (AID 1347045; calls by dose curve); conditions: HEK293 cGMP GloSensor cells, SNP-stimulated luminescence, 20 min; series mostly up to 38.3 µM
Procedure, shortened: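 HEK293 cells carrying the GloSensor cGMP sensor (GIP/pGS-40F) were loaded with 2% GloSensor reagent for 2 h, exposed to compounds for 30 min, and then stimulated with 50 uM sodium nitroprusside for 20 min at room temperature.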

[9] = target: Atrial natriuretic peptide receptor 1 (Homo sapiens) (UniProt P16066); assay: Natriuretic polypeptide receptor (hNpr1) antagonism - Pilot screen (AID 1347049; calls by dose curve;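 also: agonist-evoked cGMP luminescence read 20 min after hNppA addition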); conditions: hNpr1 cells, antagonist mode cGMP read-out; series mostly up to 57.5 µM
Procedure, shortened: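 HEK293 cells expressing hNpr1 and GloSensor cGMP luciferase, 1500/well, loaded with 2% GloSensor reagent 2 h, compound 30 min at room temperature; luminescence read before and 20 min after 0.1 nM hNppA stimulation.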

[10] = target: Atrial natriuretic peptide receptor 2 (Homo sapiens) (UniProt P20594); assay: Natriuretic polypeptide receptor (hNpr2) antagonism - Pilot subtype selectivity assay (AID 1347050; calls by dose curve); conditions: NPR2-expressing cells, cGMP antagonist-mode read-out; series mostly up to 38.3 µM
Procedure, shortened: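 HEK293 cells expressing hNpr2 and a GloSensor cGMP luciferase sensor, 1500/well, preloaded 2 h with 2% GloSensor reagent, compound 30 min, then 1 nM hNppC for 20 min. Antagonism from luminescence after versus baseline pre-read; LOPAC in 1:5 titrations.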

Sequence of Tyrosine-protein phosphatase non-receptor type substrate 1 (Homo sapiens) + Leukocyte surface antigen CD47 (Homo sapiens) (P78324 whole entry, looked up): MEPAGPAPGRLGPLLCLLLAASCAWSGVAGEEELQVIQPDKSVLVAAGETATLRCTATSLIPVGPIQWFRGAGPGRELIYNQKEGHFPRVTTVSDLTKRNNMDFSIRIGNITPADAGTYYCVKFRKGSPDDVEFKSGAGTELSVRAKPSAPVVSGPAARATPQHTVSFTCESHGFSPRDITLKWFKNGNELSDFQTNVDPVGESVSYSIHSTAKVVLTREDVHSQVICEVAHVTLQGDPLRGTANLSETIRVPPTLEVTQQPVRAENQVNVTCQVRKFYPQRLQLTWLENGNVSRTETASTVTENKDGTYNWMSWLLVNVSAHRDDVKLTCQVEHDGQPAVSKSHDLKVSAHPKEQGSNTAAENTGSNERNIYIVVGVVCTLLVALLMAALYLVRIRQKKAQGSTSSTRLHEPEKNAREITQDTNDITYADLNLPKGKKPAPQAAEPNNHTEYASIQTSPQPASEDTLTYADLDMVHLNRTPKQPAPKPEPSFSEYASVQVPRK
Sequence of Tyrosine-protein phosphatase non-receptor type substrate 1 (Homo sapiens) + Leukocyte surface antigen CD47 (Homo sapiens) (Q08722 whole entry, looked up): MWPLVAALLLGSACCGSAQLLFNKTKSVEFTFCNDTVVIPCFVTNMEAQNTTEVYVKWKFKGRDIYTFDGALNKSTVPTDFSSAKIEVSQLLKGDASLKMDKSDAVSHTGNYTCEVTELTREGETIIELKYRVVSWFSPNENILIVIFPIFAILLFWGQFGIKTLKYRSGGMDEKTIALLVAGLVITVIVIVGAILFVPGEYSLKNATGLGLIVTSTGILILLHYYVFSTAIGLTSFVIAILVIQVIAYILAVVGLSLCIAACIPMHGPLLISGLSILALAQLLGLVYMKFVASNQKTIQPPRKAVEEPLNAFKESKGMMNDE
Sequence of Atrial natriuretic peptide receptor 2 (Homo sapiens) (P20594 whole entry, looked up): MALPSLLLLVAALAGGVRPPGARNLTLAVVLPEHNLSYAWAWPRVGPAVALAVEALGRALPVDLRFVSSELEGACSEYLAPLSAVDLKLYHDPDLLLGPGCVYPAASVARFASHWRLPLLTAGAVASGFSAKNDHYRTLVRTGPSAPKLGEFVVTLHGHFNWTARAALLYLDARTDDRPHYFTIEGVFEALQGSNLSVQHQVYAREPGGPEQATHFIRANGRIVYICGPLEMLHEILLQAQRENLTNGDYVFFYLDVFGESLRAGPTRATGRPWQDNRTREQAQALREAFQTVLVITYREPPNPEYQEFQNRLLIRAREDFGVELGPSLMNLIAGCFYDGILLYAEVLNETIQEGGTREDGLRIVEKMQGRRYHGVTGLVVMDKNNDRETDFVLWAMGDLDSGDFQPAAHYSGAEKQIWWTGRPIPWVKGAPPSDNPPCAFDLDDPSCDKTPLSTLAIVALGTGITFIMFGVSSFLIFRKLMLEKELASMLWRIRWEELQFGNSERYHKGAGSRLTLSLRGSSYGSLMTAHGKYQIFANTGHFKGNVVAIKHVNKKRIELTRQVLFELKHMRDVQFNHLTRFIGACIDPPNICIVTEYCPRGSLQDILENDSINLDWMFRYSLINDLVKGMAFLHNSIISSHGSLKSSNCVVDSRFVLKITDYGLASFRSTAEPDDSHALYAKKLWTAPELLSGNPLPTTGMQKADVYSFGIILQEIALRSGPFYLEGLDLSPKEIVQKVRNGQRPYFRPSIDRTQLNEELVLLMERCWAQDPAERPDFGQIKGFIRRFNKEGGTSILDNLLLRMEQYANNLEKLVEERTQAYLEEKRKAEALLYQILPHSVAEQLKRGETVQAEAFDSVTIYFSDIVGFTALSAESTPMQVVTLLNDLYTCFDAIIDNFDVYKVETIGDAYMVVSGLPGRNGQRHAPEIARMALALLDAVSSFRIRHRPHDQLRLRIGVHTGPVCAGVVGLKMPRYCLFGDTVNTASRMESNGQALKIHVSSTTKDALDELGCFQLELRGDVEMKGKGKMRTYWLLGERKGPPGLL
Sequence of Atrial natriuretic peptide receptor 1 (Homo sapiens) (P16066 whole entry, looked up): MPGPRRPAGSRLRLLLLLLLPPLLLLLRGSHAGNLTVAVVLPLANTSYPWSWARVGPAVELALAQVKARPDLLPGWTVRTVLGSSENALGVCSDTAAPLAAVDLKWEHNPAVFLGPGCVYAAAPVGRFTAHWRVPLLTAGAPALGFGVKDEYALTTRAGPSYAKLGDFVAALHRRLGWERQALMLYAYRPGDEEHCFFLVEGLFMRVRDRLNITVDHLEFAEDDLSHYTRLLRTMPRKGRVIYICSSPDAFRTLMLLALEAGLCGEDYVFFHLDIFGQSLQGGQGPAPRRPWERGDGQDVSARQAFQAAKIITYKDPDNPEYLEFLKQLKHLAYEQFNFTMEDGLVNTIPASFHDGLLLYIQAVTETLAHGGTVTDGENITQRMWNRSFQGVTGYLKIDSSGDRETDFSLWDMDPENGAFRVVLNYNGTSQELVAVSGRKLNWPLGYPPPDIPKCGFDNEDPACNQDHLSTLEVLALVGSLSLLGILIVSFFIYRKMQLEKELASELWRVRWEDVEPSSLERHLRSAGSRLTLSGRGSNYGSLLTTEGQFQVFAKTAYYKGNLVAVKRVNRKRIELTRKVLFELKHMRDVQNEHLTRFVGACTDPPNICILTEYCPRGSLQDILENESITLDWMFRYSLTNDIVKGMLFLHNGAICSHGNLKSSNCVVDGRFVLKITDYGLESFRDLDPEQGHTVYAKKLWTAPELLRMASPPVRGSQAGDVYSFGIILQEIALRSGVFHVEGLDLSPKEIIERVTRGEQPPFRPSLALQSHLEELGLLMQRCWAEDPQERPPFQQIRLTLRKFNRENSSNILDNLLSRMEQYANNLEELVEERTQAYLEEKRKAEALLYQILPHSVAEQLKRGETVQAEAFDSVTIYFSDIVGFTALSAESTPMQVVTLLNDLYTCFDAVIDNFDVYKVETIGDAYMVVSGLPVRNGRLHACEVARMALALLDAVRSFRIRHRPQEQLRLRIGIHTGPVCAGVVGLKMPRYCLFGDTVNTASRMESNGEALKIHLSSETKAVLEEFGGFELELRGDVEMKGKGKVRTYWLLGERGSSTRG

In the case of `Nc1nc2[nH]cc(CCc3ccc(C(=O)N[C@@H](CCC(=O)O)C(=O)O)cc3)c2c(=O)[nH]1`, the Potency [1] is reported as “inactive” and the Potency [2] is reported as “inactive”.
In the case of `CN(C)c1ccc(C2Nc3ccc4ccccc4c3C3=C2C(=O)CC(C)(C)C3)cc1Br` (stereo not drawn), the Potency [1] is reported as “inactive” and the Potency [3] is reported as “inactive”.
For `OCCC#Cc1nc(-c2ccc(F)cc2)c(-c2ccncc2)n1CCCc1ccccc1`, the Potency [1] was 20.9 µM (active) and the Potency [2] was “inactive”.
With `CC(=O)NC(C)c1ccc(Oc2ccc(OC(C)C)cc2)cc1` (stereo not drawn) the Potency [1] was “inactive”, the Potency [4] was 4.69 µM (active) and the Potency [3] was “inactive”. For the same compound, the Potency [2] was “inactive”.
With `CCc1cncnc1N1CCN(Cc2nc3ccc(C(F)(F)F)cc3[nH]2)CC1` the Potency [1] was 14.8 µM (active), the Potency [2] was “inactive” and the outcome [5] was “inactive”.
For `CCc1cc(Nc2nccc(-c3c(-c4ccc(OC)c(C(=O)Nc5c(F)cccc5F)c4)nc4ccccn34)n2)c(OC)cc1N1CCC(N2CCN(S(C)(=O)=O)CC2)CC1`, the IC50 (viability decrease) [6] was “inactive”, the Potency [4] was “inactive” and the Potency [3] was “inactive”. The Potency [2] was 26.4 µM (active).
With `COc1ccc(C2=N[C@H](c3ccc(Cl)cc3)[C@H](c3ccc(Cl)cc3)N2C(=O)N2CCNC(=O)C2)c(OC(C)C)c1` the IC50 (viability decrease) [6] was 18.7 µM (active) and the Potency [4] was “inactive”.
In the case of `CC(C)(N)C(=O)N[C@H](COCc1ccccc1)C(=O)N1CCC2(CC1)CN(S(C)(=O)=O)c1ccccc12`, the Potency [1] is reported as “inactive” and the Potency [3] is reported as “inactive”.
In the case of `S=C(NCc1ccc2c(c1)OCO2)N1CCN(c2ncnc3c2oc2ccccc23)CC1`, the IC50 (viability decrease) [6] is reported as 4.18 µM (active).
In the case of `CCOc1ccc(Cc2cc([C@@H]3O[C@H](CO)[C@@H](O)[C@H](O)[C@@H]3O)ccc2Cl)cc1`, the Potency [1] is reported as “inactive”, the Potency [3] is reported as “inactive” and the Potency [2] is reported as “inactive”.
For `O=c1[nH]c(-c2ccc(C(F)(F)F)cc2)nc2c1CSCC2`, the IC50 (viability decrease) [6] was “inactive”, the Potency [4] was “inactive” and the Potency [7] was “inactive”. The Potency [3] was “inactive” and the Potency [2] was “inactive”.
For `CS(=O)(=O)c1ccc(C(=O)Nc2ccc(Cl)c(-c3ccccn3)c2)c(Cl)c1`, the Potency [1] was “inactive”, the Potency [3] was “inactive” and the Potency [2] was “inactive”.
For `Cc1oncc1C(=O)Nc1ccc(C(F)(F)F)cc1`, the outcome [8] was “inactive”.
In the case of `CC(C)C[C@H](NC(=O)[C@@H](O)[C@H](N)Cc1ccccc1)C(=O)O`, the outcome [8] is reported as “inactive” and the outcome [9] is reported as “inactive”.
With `O=C(C1CC1)N1CC[C@@H](Cn2c(-c3ccc(-c4ccc5occc5c4)cc3)nc3cnccc32)C1` the Potency [3] was “inactive”.
For `Cc1ccccc1C(OCCN(C)C)c1ccccc1` (stereo not drawn), the Potency [7] was “inactive”, the Potency [3] was “inactive” and the outcome [8] was “inactive”. For the same compound, the outcome [9] was “inactive”, the Potency [10] was “inactive” and the Potency [2] was “inactive”. For the same compound, the outcome [5] was “inactive”.
With `CNC[C@H](O)c1cccc(O)c1` the Potency [7] was “inactive”, the Potency [3] was “inactive” and the outcome [8] was “inactive”. The Potency [10] was “inactive”, the Potency [2] was “inactive” and the outcome [5] was “inactive”.
In the case of `O=c1[nH]cnc2[nH]ncc12`, the Potency [3] is reported as “inactive”, the outcome [8] is reported as “inactive” and the Potency [10] is reported as “inactive”. The Potency [2] was “inactive” and the outcome [5] was “inactive”.
With `CCOC(=O)C1=C[C@]2(CC)CCCN3CCc4c(n1c1ccccc41)[C@@H]32` the Potency [3] was 26.4 µM (active), the outcome [8] was “inactive” and the Potency [10] was “inactive”. For the same compound, the Potency [2] was “inactive” and the outcome [5] was “inactive”.
For `CO[C@@H]1[C@H](N(C)C(=O)c2ccccc2)C[C@H]2O[C@]1(C)n1c3ccccc3c3c4c(c5c6ccccc6n2c5c31)C(=O)NC4`, the Potency [7] was 1.3 µM (active) and the Potency [3] was 1.48 µM (active) and 1.3 µM (active).
With `CCCC(CCC)C(=O)O` the Potency [3] was “inactive”, the outcome [8] was “inactive” and the outcome [9] was “inactive”. For the same compound, the Potency [10] was “inactive”, the Potency [2] was “inactive” and the outcome [5] was “inactive”.
For `CC(C)NCC(O)COc1ccc(COCCOC(C)C)cc1` (stereo not drawn), the Potency [3] was “inactive”, the outcome [8] was “inactive” and the Potency [10] was “inactive”. For the same compound, the Potency [2] was “inactive” and the outcome [5] was “inactive”.
In the case of `CC(C[N+](C)(C)C)OC(N)=O` (stereo not drawn), the Potency [3] is reported as “inactive”, the outcome [8] is reported as “inactive” and the Potency [10] is reported as “inactive”. For the same compound, the Potency [2] was “inactive” and the outcome [5] was “inactive”.
With `COc1ccc(-c2ccc3c(N4CCOC[C@H]4C)nc(N4CCOC[C@H]4C)nc3n2)cc1CO` the Potency [3] was 0.0132 µM (active).
For `NC(=O)c1cnccn1`, the Potency [7] was “inactive”, the Potency [3] was “inactive” and the outcome [8] was “inactive”. The Potency [10] was “inactive”, the Potency [2] was “inactive” and the outcome [5] was “inactive”.
For `O=C(Nc1nc2ccccc2n1CCN1CCOCC1)c1cccc([N+](=O)[O-])c1`, the Potency [7] was “inactive”, the Potency [3] was “inactive” and the outcome [8] was “inactive”. For the same compound, the Potency [2] was “inactive” and the outcome [5] was “inactive”.
In the case of `O=c1n(CCCN2CCN(c3cccc(Cl)c3)CC2)nc2ccccn12`, the Potency [3] is reported as “inactive”, the outcome [8] is reported as “inactive” and the outcome [9] is reported as “inactive”. For the same compound, the Potency [10] was “inactive”, the Potency [2] was “inactive” and the outcome [5] was “inactive”.
With `CC(=O)Oc1ccccc1C(=O)O` the Potency [3] was “inactive”, the outcome [8] was “inactive” and the Potency [10] was “inactive”. The Potency [2] was “inactive” and the outcome [5] was “inactive”.
With `Cn1cnc([N+](=O)[O-])c1Sc1ncnc2nc[nH]c12` the Potency [3] was 4.61 µM (active) and 2 µM (active) and 833 nM (active), the outcome [8] was “inactive” and the Potency [10] was “inactive”. The Potency [2] was “inactive” and the outcome [5] was “inactive”.
With `NC(N)=NC(=O)c1nc(Cl)c(N)nc1N` the Potency [7] was “inactive”, the Potency [3] was 25.9 µM (active) and the outcome [8] was “inactive”. For the same compound, the outcome [9] was “inactive”, the Potency [10] was “inactive” and the Potency [2] was “inactive”. The outcome [5] was “inactive”.
